In the library only some 12% were active in any assay of this set; here they are far more common.
HP1b chromo inh: blocks HP1-beta chromodomain binding to methylated histone tails; AlphaScreen HP1-beta / biotin-H3K9me3 peptide binding; Potency, µM (highest dose often 114 µM), inactives show at the highest dose activity change, negative = inhibition, hits mostly inhibitors; 390,000 tested, 0.56% active; P83916; AID 540317; note: nearly all actives have a fitted effect of over 70% in size
Target sequence (P83916 whole entry, looked up): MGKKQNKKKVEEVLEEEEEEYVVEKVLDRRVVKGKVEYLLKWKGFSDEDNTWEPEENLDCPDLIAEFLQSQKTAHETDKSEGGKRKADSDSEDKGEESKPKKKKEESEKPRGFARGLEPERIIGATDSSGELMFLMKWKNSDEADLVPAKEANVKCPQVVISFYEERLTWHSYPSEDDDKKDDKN
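Compound inhibition of the preformed complex between 50 nM HP1-beta and 50 nM biotinylated H3K9me3 peptide was read by AlphaScreen. Buffer was PBS pH 7.4 with 0.01% Tween-20. Incubations ran 30 min at room temperature, with 10 ug/mL donor/acceptor beads.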
TDP1 inh: TDP1 (human) enzyme inhibition. Q9NUW8. recombinant TDP1, AlphaScreen DNA substrate cleavage. Potency, µM (titrated, usually from 130 µM), for inactives: top-dose activity change, negative = inhibition, actives largely listed as inhibitors. 350,000 tested, 0.28% active. AID 485290; note: % is set by controls: 0 for no effect and ±100 for the full control effect; nearly all actives have a fitted effect of over 40% in size
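Enzyme-compound mixtures sat 15 min at room temperature, followed by a 5 min reaction with 15 nM final substrate and 10 min with AlphaScreen beads. Recombinant human Tdp1 was used at 1 nM final.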
G9a block: inhibitors of human histone lysine methyltransferase G9a; 350,000 tested, 8.8% active; AID 504332; Potency, µM (highest dose often 102 µM), for the others: at the highest dose activity, negative = inhibition, most hits filed as inhibitors; Q96KQ7; G9a H3K9 monomethylation, AlphaScreen, 2 h; note: % is set by controls: 0 for no effect and ±100 for the full control effect; nearly all actives have a fitted effect of over 75% in size
Target sequence (Q96KQ7 913-1193 limits assumed): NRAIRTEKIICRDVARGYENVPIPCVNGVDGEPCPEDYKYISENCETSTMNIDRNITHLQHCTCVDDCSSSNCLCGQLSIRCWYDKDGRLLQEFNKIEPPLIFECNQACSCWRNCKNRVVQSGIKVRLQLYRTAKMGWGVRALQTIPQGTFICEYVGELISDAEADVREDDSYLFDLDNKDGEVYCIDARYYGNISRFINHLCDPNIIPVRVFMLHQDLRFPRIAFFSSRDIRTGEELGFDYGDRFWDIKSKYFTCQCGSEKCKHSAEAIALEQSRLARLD
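AlphaScreen read-out: biotin-H3K9 peptide (500 nM) methylation by 20 nM enzyme with 20 uM SAM, 2 h at room temperature after 15 min compound preincubation; anti-monomethyl H3K9 antibody plus donor/acceptor beads, 10 min dark.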
BAZ2B block: BAZ2B (human) inhibition; Potency, µM (series often up to 114 µM), inactives show at the highest dose activity change, negative = inhibition, actives largely listed as inhibitors; 360,000 tested, 4.4% active; AlphaScreen BAZ2B-H3K14Ac peptide displacement; Q9UIF8; note: % is set by controls: 0 for no effect and ±100 for the full control effect; nearly all actives have a fitted effect of over 60% in size
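Protein-peptide AlphaScreen: BAZ2B 50 nM, b-H3K14Ac 50 nM, 1x PBS pH 7.4 + 0.01% Tween-20. Preincubation 30 min RT; cpd 30 min RT (top 110 uM); beads 20 min RT, light-protected.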
Sfp inh: Sfp phosphopantetheinyl transferase inhibition. Q9F4F7. Biochemical Sfp PPTase activity, qHTS. Potency, µM, for inactives: largest response in the series, negative = inhibition, most hits filed as inhibitors. 310,000 tested, 3.5% active;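 note: the enzyme is Sfp with the accession as filed and its product quenches rhodamine fluorescence; 0% = enzyme reaction without inhibitor and -100% = no enzyme wells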
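Fluorescence-quenching assay: 15 nM Sfp-PPTase preincubated 15 min at room temperature with compound, then 5 uM rhodamine-CoA and 12.5 uM BHQ-2-labelled YbbR peptide added. Fluorescence (ex 525/em 598 nm) read at start and after 30 min; difference gives rate.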
JMJD2A Tudor inh: inhibitors of human JMJD2A Tudor domain; O75164; 390,000 tested, 4.4% active; AlphaScreen JMJD2A-Tudor / H3K4me3 peptide binding; AID 504339; Potency, µM (series often up to 114 µM), without a hit: at the highest dose activity change, negative = inhibition, usual class: inhibitors; note: % is set by controls: 0 for no effect and ±100 for the full control effect; nearly all actives have a fitted effect of over 50% in size
The depositor's hits bear a star; ? = inconclusive; · = no result shown; [ ] = another dose, or the depositor's remark. Calls come from the whole dose curve; as a rule, active = well fitted curve in the direction sought with a large enough effect; inconclusive = small, poorly fitted or top-dose-only effect, or another doubt; inactive = no such curve, though single readings can be large; an effect the other way counts as inactive or inconclusive. Potency is the fitted concentration of half-maximal effect.

SMILES	HP1b chromo inh	TDP1 inh	G9a block	BAZ2B block	Sfp inh	JMJD2A Tudor inh
COc1ccccc1NC(=S)NNC(=O)c1ccccc1	24.6%	·	·	·	·	-13.9%
Cc1cc(C2(c3ccc(O)c(C)c3)OC(=O)c3ccccc32)ccc1O	-25.2%	·	?	50.1µM*	-3.6%	?
Cc1cccc(-n2c(-c3csc(C(C)C)c3)n[nH]c2=S)c1	11.8%	11.9%	?	-33.0%	1.3%	?
Cc1csc(NC(=O)CSc2nnc(Cn3c(=O)sc4ccccc43)n2-c2ccccc2)n1	43.9%	7.4%	?	6.8%	79.4µM*	-12.9%
O=C(Oc1c(Cl)cc(Cl)c2cccnc12)c1cccc([N+](=O)[O-])c1	-18.4%	4.2%	?	28.2µM*	6.1%	?
Cc1ccc(S(=O)(=O)N2CCN(C(=O)C3CCN(C(=O)c4ccc(F)cc4)CC3)CC2)c(C)c1	10.0%	1.7%	?	11.2%	·	17.8µM*
CCN(CC)C(=O)Cn1cc(C(=O)C(=O)NCc2ccccn2)c2ccccc21	14.7%	0.6%	42.8%	-35.9%	-4.7%	-26.0%
CC1CC(C)CN(C(=O)COC(=O)COc2ccccc2C#N)C1 (configuration not stated)	21.7%	0.2%	-7.3%[12.7 µM]	-0.5%	·	0.3%
CCOc1cccc(Nc2nn(-c3ccc(OC(F)(F)F)cc3)nc2C(C)=O)c1	38.9%	7.0%	6.8%[59 µM]	0.8%	·	-7.5%
CCNC(=O)c1c(N)sc2c1CCCCC2	·	2.4%	?	5.3%	35.5µM*	·
Cc1ccc(S(=O)(=O)CCC(=O)Nc2nnc(-c3ccco3)o2)cc1	27.9%	0.8%	25.1µM*	?	·	17.8µM*
O=C(NC1CCN(Cc2ccc(Cl)c(Cl)c2)CC1)c1ccccc1	37.3%	·	?	-21.4%	18.0%	-12.3%
CCOC(=O)C1CCN(C/C=C/c2ccccc2)CC1	-37.3%	·	44.7µM*	?	-3.7%	79.4µM*
CSc1ccc(Cl)c(C(=O)NCCCn2ccnc2)c1	61.3%	·	6.4%	-2.9%	6.0%	-6.4%
Cc1c(Cl)cccc1NC(=O)Cn1c(CCC(=O)O)ccc1-c1ccc(Cl)cc1	?	·	?	56.2µM*	20.8%	35.5µM*
COc1ccccc1NC(=O)CN1C(=O)c2cccc3cccc1c23	32.4%	-2.1%	13.9%[59 µM]	2.2%	·	4.8%
CCC(=O)N1N=C(c2ccc(NS(C)(=O)=O)cc2)CC1c1ccc(N(C)C)cc1 (configuration not stated)	-14.8%	6.9%	44.7µM*	·	-2.3%	?
CCCC(=O)OCCNc1cc(Sc2nc3ccccc3[nH]2)c2nonc2c1[N+](=O)[O-]	?	8.2%	?	?	10µM*	79.4µM*
COc1cc(/C=N/Nc2nc(=O)[nH]nc2C)cc(OC)c1O	-13.3%	-2.7%	?	2.9%	35.5µM*	?
CN(C(=O)c1ccccc1F)C(c1ccccc1)c1ccccc1	65.2%	4.2%	-4.7%[59 µM]	19.0%	1.3%	25.5%
CC1(C)Cc2c(sc(NC(=O)C(=O)N3CCCC3)c2C#N)CO1	3.8%	5.0%	28.2µM*	-32.8%	?	?
COc1cc(/C=C2/C(=N)N3N=C(C)SC3=NC2=O)ccc1OS(=O)(=O)c1ccc(C)cc1	11.4%	8.4%	18.1%	-1.6%	-1.0%	-7.9%
CCCCNC(=O)COC(=O)C1CCN(S(=O)(=O)c2ccc3c(c2)OCCO3)CC1	11.8%	3.1%	17.9%[59 µM]	-5.5%	·	-19.0%
Clc1ccc(CNc2ncnc3[nH]ncc23)c(Cl)c1	22.5%	·	·	·	·	-13.3%
Cc1ccsc1/C=N/n1c(C2CCCCC2)n[nH]c1=S	-11.9%	-1.9%	1.41µM*	5.5%	-28.3%	?
SMILES	HP1b chromo inh	TDP1 inh	G9a block	BAZ2B block	Sfp inh	JMJD2A Tudor inh
COc1cc(OC)c(-c2nn3c(-c4cc(C)[nH]n4)nnc3s2)cc1OC	17.2%[57 µM]	1.2%	·	·	·	-19.2%[57.1 µM]
Cc1cccc(-c2[nH]c(C(C)(C)C)nc2-c2ccc3nccnc3c2)n1	·	·	2.4%[59 µM]	·	·	·
Cc1cc(C2=NNC(=NCCc3ccccc3)SC2)c(C)n1-c1c(C)n(C)n(-c2ccccc2)c1=O	-6.6%	·	-11.3%[59 µM]	-8.6%	-23.0%	-9.5%
CCOC(=O)C1CCN(CC(=O)Nc2ccc(OC)c(Cl)c2)CC1	?	-7.7%	10µM*	50.1µM*	-14.0%	2.82µM*
COC(=O)C1=C(C(=O)OC)[C@@H]2N(Cc3ccccc3)c3ccccc3[C@@]23C[C@@H](C(=O)OC)N(S(=O)(=O)c2c(C)noc2C)C3=N1	·	9.1%[21 µM]	·	·	-3.8%	·
CC(C)C(=O)NCC(c1ccc2c(c1)OCO2)N1CCOCC1 (configuration not stated)	20.3%[57 µM]	2.9%	6.1%	-20.7%	0.8%	-4.3%
CCCSc1nsc(SCCC)c1C(N)=O	38.4%	4.2%	39.8µM*	-5.6%	-7.8%	-20.1%
CCC(O)(CC)C(=O)N/N=C/c1cc(Br)cc(Br)c1O	47.6%	11.2%	6.4%[59 µM]	-1.3%	26.4%	1.4%
CCOCCCNS(=O)(=O)c1ccc(-n2cnnn2)c(OC)c1	64.3%	-2.3%	3.8%[59 µM]	-4.6%	14.8%	-7.6%
CCCCn1c(N)c(N(CCOC)C(=O)COC(=O)c2cc(CC)c(C)s2)c(=O)[nH]c1=O	14.4%	-5.8%	0.5%[0.501 µM]	6.2%	·	-12.4%
S=c1[nH]nc(COc2ccccc2)n1/N=C/c1ccc(Br)cc1	4.8%	·	20µM*	-6.1%	63.1µM*	-20.7%
Cc1ccc2[nH]c3c(c2c1)CN(C(=O)CN1CC(C)OC(C)C1)CC3 (configuration not stated)	31.4%	11.4%	?	-1.8%	-16.6%	-20.5%[11.4 µM]
S=c1[nH]nc(COc2ccccc2)n1/N=C/c1c(Cl)cccc1Cl	5.2%	·	2µM*	2.0%	-14.5%	-11.4%
NC(=O)COc1ccc(C(=O)/C=C2/C(=O)Nc3ccccc32)cc1	-3.6%	·	79.4µM*	-15.4%	-5.6%	?
CCC(C)(C)NC(=O)CCCSc1nc2ccccc2[nH]1	49.1%	·	0.4%[12.7 µM]	4.5%	8.7%	2.2%[11.4 µM]
